Measurements taken from PubChem BioAssay AID1159580 (chemical genetic matrix, 2015).
In all, about 5,500 compounds went through this assay and about 2,000 (36%) were called active. About 18% were inconclusive and are not listed. Rule as the data show it: active = normalized growth mostly below about 0.91 (no sharp cut-off); inconclusive = no clear call, values can overlap the other calls; inactive = mostly above about 0.92. The list shows a part of the results.

Experiment: chemical genetic growth profiling, strain panel (AID 1159580);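 also: tested at 20 µM; growth read once vehicle control cultures reached saturation at 30 °C; 1 = growth at the plate median or of vehicle wells; lower values mean less growth of the strain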
Conditions: growth OD

Measured: normalized growth

C[C@H](COc1ccccc1)N[C@H](C)[C@H](O)c1ccc(O)cc1
inactive: S. cerevisiae deletion strains, locus YJR043C, strain POL32, active compounds read low 1.04 | S. cerevisiae deletion strains, locus YJR066W, strain TOR1, active compounds read low 0.946 | S. cerevisiae deletion strains, locus YKL009W, strain mrt4, active compounds read low 0.99 | S. cerevisiae deletion strains, locus YKL068W, active compounds read low 0.989 | S. cerevisiae deletion strains, locus YKL085W, strain MDH1 (second series), active compounds read low 0.977 | S. cerevisiae deletion strains, locus YKL085W, strain MDH1, active compounds read low 0.977 | S. cerevisiae deletion strains, locus YKL160W, strain elf1, active compounds read low 0.983 | S. cerevisiae deletion strains, locus YKL190W, strain CNB1, active compounds read low 1 | S. cerevisiae deletion strains, locus YKR001C, strain vps1, active compounds read low 1.01 | S. cerevisiae deletion strains, locus YKR026C, strain gcn3, active compounds read low 0.993 | S. cerevisiae deletion strains, locus YKR091W, strain srl3, active compounds read low 0.995 | S. cerevisiae deletion strains, locus YLL001W, strain dnm1, active compounds read low 0.966 | S. cerevisiae deletion strains, locus YLL026W, active compounds read low 1.01 | S. cerevisiae deletion strains, locus YLL041C, strain sdh2, active compounds read low 0.993 | S. cerevisiae deletion strains, locus YLR027C, strain aat2, active compounds read low 1.01 | S. cerevisiae deletion strains, locus YLR039C, strain RIC1, active compounds read low 0.898 | S. cerevisiae deletion strains, locus YLR058C, strain SHM2, active compounds read low 0.987 | S. cerevisiae deletion strains, locus YLR102C, strain apc9, active compounds read low 0.99 | S. cerevisiae deletion strains, locus YLR113W, strain HOG1, active compounds read low 0.962 | S. cerevisiae deletion strains, locus YLR221C, strain rsa3, active compounds read low 0.974 | S. cerevisiae deletion strains, locus YLR258W, strain gsy2, active compounds read low 0.997 | S. cerevisiae deletion strains, locus YLR262C, strain YPT6 (second series), active compounds read low 0.929 | S. cerevisiae deletion strains, locus YLR262C, strain YPT6, active compounds read low 1.04 | S. cerevisiae deletion strains, locus YLR268W, strain sec22, active compounds read low 0.999 | S. cerevisiae deletion strains, locus YLR320W, strain mms22, active compounds read low 0.97 | S. cerevisiae deletion strains, locus YLR330W, strain CHS5, active compounds read low 0.988 | S. cerevisiae deletion strains, locus YLR342W, strain FKS1 (second series), active compounds read low 1.01 | S. cerevisiae deletion strains, locus YLR342W, strain FKS1, active compounds read low 0.997 | S. cerevisiae deletion strains, locus YLR357W, strain rsc2, active compounds read low 0.95 | S. cerevisiae deletion strains, locus YLR370C, strain arc18, active compounds read low 0.994 | S. cerevisiae deletion strains, locus YLR371W, strain rom2, active compounds read low 0.98 | S. cerevisiae deletion strains, locus YLR384C, strain iki3, active compounds read low 1 | S. cerevisiae deletion strains, locus YLR418C, strain cdc73, active compounds read low 1.01 | S. cerevisiae deletion strains, locus YML016C, strain PPZ1, active compounds read low 0.986 | S. cerevisiae deletion strains, locus YML032C, strain rad52, active compounds read low 0.999 | S. cerevisiae deletion strains, locus YML120C, strain ndi1, active compounds read low 0.985 | S. cerevisiae deletion strains, locus YML124C, strain tub3, active compounds read low 0.983 | S. cerevisiae deletion strains, locus YMR058W, strain fet3, active compounds read low 0.988 | S. cerevisiae deletion strains, locus YMR078C, strain ctf18, active compounds read low 0.985 | S. cerevisiae deletion strains, locus YMR125W, strain sto1, active compounds read low 0.984 | S. cerevisiae deletion strains, locus YMR129W, active compounds read low 0.99 | S. cerevisiae deletion strains, locus YMR205C, strain PFK2, active compounds read low 0.974 | S. cerevisiae deletion strains, locus YMR223W, strain ubp8, active compounds read low 0.96 | S. cerevisiae deletion strains, locus YMR231W, strain pep5, active compounds read low 1 | S. cerevisiae deletion strains, locus YMR307W, strain GAS1, active compounds read low 1.05 | S. cerevisiae deletion strains, locus YNL067W, strain RPL9B, active compounds read low 1 | S. cerevisiae deletion strains, locus YNL071W, strain lat1, active compounds read low 1.01 | S. cerevisiae deletion strains, locus YNL128W, strain TEP1, active compounds read low 0.979 | S. cerevisiae deletion strains, locus YNL183C, strain NPR1, active compounds read low 0.95 | S. cerevisiae deletion strains, locus YNL209W, strain ssb2, active compounds read low 0.994 | S. cerevisiae deletion strains, locus YNL233W, strain BNI4, active compounds read low 0.979 | S. cerevisiae deletion strains, locus YNL248C, strain rpa49, active compounds read low 0.985 | S. cerevisiae deletion strains, locus YNL250W, strain rad50, active compounds read low 0.977 | S. cerevisiae deletion strains, locus YNL271C, strain bni1, active compounds read low 0.993 | S. cerevisiae deletion strains, locus YNL298W, strain CLA4, active compounds read low 0.989 | S. cerevisiae deletion strains, locus YNL307C, strain MCK1, active compounds read low 0.988 | S. cerevisiae deletion strains, locus YNL322C, strain KRE1 (second series), active compounds read low 0.998 | S. cerevisiae deletion strains, locus YNR049C, strain mso1, active compounds read low 0.991 | S. cerevisiae deletion strains, locus YNR052C, strain pop2, active compounds read low 0.987 | S. cerevisiae deletion strains, locus YOL012C, strain htz1 1.14 | S. cerevisiae deletion strains, locus YOL147C, strain pex11, active compounds read low 0.99 | S. cerevisiae deletion strains, locus YOR001W, strain rrp6, active compounds read low 1.01 | S. cerevisiae deletion strains, locus YOR061W, strain CKA2, active compounds read low 0.994 | S. cerevisiae deletion strains, locus YOR069W, strain VPS5, active compounds read low 0.98 | S. cerevisiae deletion strains, locus YOR070C, strain gyp1, active compounds read low 0.993 | S. cerevisiae deletion strains, locus YOR080W, strain dia2, active compounds read low 1 | S. cerevisiae deletion strains, locus YOR083W, strain WHI5, active compounds read low 0.987 | S. cerevisiae deletion strains, locus YOR106W, strain vam3, active compounds read low 0.979 | S. cerevisiae deletion strains, locus YOR136W, strain idh2, active compounds read low 0.999 | S. cerevisiae deletion strains, locus YOR144C, strain elg1, active compounds read low 0.999 | S. cerevisiae deletion strains, locus YOR184W, strain ser1, active compounds read low 1 | S. cerevisiae deletion strains, locus YOR231W, strain MKK1, active compounds read low 0.948 | S. cerevisiae deletion strains, locus YOR265W, strain rbl2, active compounds read low 1.01 | S. cerevisiae deletion strains, locus YOR270C, strain vph1, active compounds read low 0.978 | S. cerevisiae deletion strains, locus YOR290C, strain snf2, active compounds read low 0.938 | S. cerevisiae deletion strains, locus YOR316C, strain cot1, active compounds read low 0.986 | S. cerevisiae deletion strains, locus YPL051W, strain arl3, active compounds read low 0.982 | S. cerevisiae deletion strains, locus YPL055C, strain LGE1, active compounds read low 0.965 | S. cerevisiae deletion strains, locus YPL078C, strain atp4, active compounds read low 0.993 | S. cerevisiae deletion strains, locus YPL106C, strain sse1, active compounds read low 0.948 | S. cerevisiae deletion strains, locus YPL240C, strain hsp82, active compounds read low 1.01 | S. cerevisiae deletion strains, locus YPL256C, strain CLN2, active compounds read low 0.926 | S. cerevisiae deletion strains, locus YPR119W, strain clb2, active compounds read low 0.99 | S. cerevisiae deletion strains, locus YPR141C, strain kar3, active compounds read low 0.975 | S. cerevisiae deletion strains, locus YPR163C, strain tif3, active compounds read low 0.989 | S. cerevisiae deletion strains, locus YPR167C, strain met16, active compounds read low 0.993 | S. cerevisiae deletion strains, strain wtn01, active compounds read low 0.986 | S. cerevisiae strains, strain wild type, active compounds read low 0.993
